Assay results as given in PubChem BioAssay (EPA / NIEHS).
Activity calls are given as the source filed them. The calls were made as follows: active = hit-call score of the fitted dose curve at least 0.9, where 1 is the maximum; inactive = score below 0.9.

Test: ATG_M_61_CIS: Attagene CIS-FACTORIAL HepG2 Assay for M61 Transcription Factor (Internal Marker) (AID 2282937)
Conditions: HepG2 Attagene CIS-FACTORIAL M61 internal marker reporter; actives raise or lower the signal
Description: ATG_CIS is a cell-based, multiplexed-readout assay that uses HepG2, a human liver cell line, with measurements taken at 24 hours after chemical dosing in a 24-well plate.ATG_M_61_CIS is one of 52 assay component(s) measured or calculated from the ATG_CIS assay. It is designed to make measurements of mRNA induction, a form of inducible reporter, as detected with fluorescence intensity signals by Reverse transcription polymerase chain reaction (RT-PCR) and Capillary electrophoresis technology.Data from the assay component ATG_M_61_CIS was analyzed into 1 assay endpoint. This assay endpoint, ATG_M_61_CIS, was analyzed with bidirectional fitting relative to DMSO as the negative control and baseline of activity. Using a type of inducible reporter, measures of mRNA for gain or loss-of-signal activity can be used to understand the background control at the transcription factor-level as they relate to the gene . Furthermore, this assay endpoint can be referred to as a secondary readout, because this assay has produced multiple assay endpoints where this one serves a background control function. To generalize the intended target to other relatable targets, this assay endpoint is annotated to the background measurement intended target family, where the subfamily is internal marker.
Human liver HepG2 cells are transiently transfected with multiple reporter transcription units (MRTUs) in 6-well plates using FuGene 6 reagent (Roche; 3 ml FuGene/1 mg DNA). The MRTU constructs are regulated by a cis-regulating element (promoter). […] A major difference between the CIS and TRANS system is that in CIS activities of endogenous TFs are measured, whereas the TRANS assay evaluates changes in activities of exogenous, chimeric NR-Gal4 proteins. […] At the end of 24 hour incubation, total RNA was isolated using TriZol reagent (Invitrogen). The isolated RNA is then reverse-transcribed using oligo(dT) primer and Mo-MLV reverse transcriptase (Invitrogen) with DNAse I (Ambion) treatment for 30 min. The one-tenth of the produced cDNA was amplified by PCR using Taq DNA polymerase (Invitrogen) and two reporter sequence-specific primers. The PCR products were fluorescently labeled by primer extension with 6-arboxyfluorescein (6-FAM) 5'-labeled reporter sequence-specific primer (2 min at 95 C, 20 s at 68 C and 10 min at 72 C) and these products were digested with 5U of HpaI (New England Biolabs) for 2h at 37 C. The fragments were purified using Qiaquick PCR columns (Qiagen), analyzed on an ABI 3130xL genetic analyzer (Applied Biosystems) with peak positions identified by using a set of X-rhodamine (ROX)-labeled MapMarker1000 molecular weight standards (BioVentures). The raw capillary electrophoresis data was processed using Attagraph software (Attagene).

Structure (SMILES)	outcome
O=S(=O)(F)C(F)(F)C(F)(F)C(F)(F)C(F)(F)C(F)(F)C(F)(F)C(F)(F)C(F)(F)F	inactive
Cc1cccc(N)c1	inactive
O=c1ssc(Cl)c1Cl	inactive
CC(C)CBr	inactive
O=[N+]([O-])c1ccc(Cl)c(Cl)c1	inactive
Cc1ccc(O)cc1C	inactive
Oc1ccc(I)cc1	inactive
CC(C)(C)c1ccc(O)cc1	inactive
COC(=O)C(F)(F)C(F)(F)OC(F)(C(F)(F)F)C(F)(F)OC(F)=C(F)F (stereo not given)	inactive
CCOS(=O)(=O)OCC	inactive
c1ccc(OP(Oc2ccccc2)Oc2ccccc2)cc1	inactive
CCCCOCCOP(=O)(OCCOCCCC)OCCOCCCC	inactive
C=CC(=O)OCC(CC)(COC(=O)C=C)COC(=O)C=C	inactive
CCN(CC)C1CCCCC1	inactive
[N-]=[N+]=[N-]	inactive
CC(=O)CCc1ccc2c(c1)OCO2	inactive
CSC(C)(C)C=NO	inactive
ClC1=C(Cl)C2(Cl)C3C(Cl)C(Cl)CC3C1(Cl)C2(Cl)Cl (stereo not given)	inactive
CC1(C)CN=C(NN=C(/C=C/c2ccc(C(F)(F)F)cc2)/C=C/c2ccc(C(F)(F)F)cc2)NC1	inactive
N#Cc1cc([N+](=O)[O-])ccc1N	inactive

Structure (SMILES)	outcome
c1cc2c3c(cccc3c1)CC2	inactive
CCC1(c2ccccc2)C(=O)N=C(O)NC1=O (stereo not given)	inactive
C=C(C)C(=O)OCC1CO1 (stereo not given)	inactive
N#C/C=C/c1ccccc1	inactive
NNC(N)=S	inactive
CCOC(=O)c1ccccc1C(=O)OCC	inactive
CCOP(=O)(O)C(N)=O	inactive
O=C(O)C=CC(F)(C(F)(F)F)C(F)(F)F	inactive
O=P(OCC(Br)CBr)(OCC(Br)CBr)OCC(Br)CBr (stereo not given)	inactive
COCCOCCO	inactive
CC(Cl)CN(C)C (stereo not given)	inactive
O=C(O)C(Cl)Cl	inactive
CCCCN(CCCC)SN(C)C(=O)Oc1cccc2c1OC(C)(C)C2	inactive
O=[N+]([O-])c1ccccc1	inactive
O=P1(N(CCCl)CCCl)NCCCO1 (stereo not given)	inactive
CCOP(=S)(OCC)SCn1nnc2ccccc2c1=O	inactive
NC(=O)C(F)(F)C(F)(F)F	inactive
c1nc[nH]n1	inactive
CC(Cc1ccc(OCC(=O)O)cc1)NCC(O)c1csc(C(F)(F)F)n1 (stereo not given)	inactive
CCC(C)(C)c1ccc(O)cc1	inactive
